According to PubChem BioAssay AID2625 (National Center for Advancing Translational Sciences (NCATS), 2010):
Results filed as inconclusive are left out. The source made the active and inactive calls. Calls come from the whole dose curve; as a rule, active = well fitted curve in the direction sought with a large enough effect; inconclusive = small, poorly fitted or top-dose-only effect, or effect the other way, or another doubt; inactive = no such curve, though single readings can be large or run the other way.

biological target: Pyruvate kinase PKLR (Homo sapiens) (UniProt P30613); assay: Secondary LDH Assay for Activators of Human Liver Pyruvate Kinase: for Probe SAR; settings: purified hPK-L, LDH-coupled NADH fluorescence kinetic; series mostly up to 58.2 µM
Sequence (P30613 whole entry, looked up): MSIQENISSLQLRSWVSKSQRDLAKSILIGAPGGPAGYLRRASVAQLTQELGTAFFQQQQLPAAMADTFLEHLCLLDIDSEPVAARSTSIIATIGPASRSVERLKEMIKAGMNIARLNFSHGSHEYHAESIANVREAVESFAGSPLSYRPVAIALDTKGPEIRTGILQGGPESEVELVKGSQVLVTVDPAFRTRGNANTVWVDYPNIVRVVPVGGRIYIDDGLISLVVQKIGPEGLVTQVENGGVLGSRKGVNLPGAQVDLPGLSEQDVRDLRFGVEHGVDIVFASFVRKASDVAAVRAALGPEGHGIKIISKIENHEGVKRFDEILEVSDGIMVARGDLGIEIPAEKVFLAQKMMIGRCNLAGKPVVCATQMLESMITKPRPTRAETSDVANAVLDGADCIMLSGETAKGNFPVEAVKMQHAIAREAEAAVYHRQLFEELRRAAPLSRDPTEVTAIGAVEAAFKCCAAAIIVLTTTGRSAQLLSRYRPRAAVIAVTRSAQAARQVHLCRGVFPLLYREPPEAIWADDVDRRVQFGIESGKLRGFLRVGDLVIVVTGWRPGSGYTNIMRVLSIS
Description: NIH Chemical Genomics Center [NCGC]
Matthew G. Vander Heiden, M.D., Ph.D. [Harvard Medical School, 77 Avenue Louis Pasteur, Boston, MA 02115]
Human pyruvate kinase liver (hPK-L)enzyme was supplied as a highly purified (>95% pure) preparation from Harvard Medical School and a secondary assay was used to evaluate compounds. This assay couples the formation of pyruvate from hPK-R using lactate dehydrogenase (LDH) and NADH. The depletion of NADH is followed in a fluorescent-based kinetic assay that follows the formation of pyruvate to lactate, as catalyzed LDH. Pyruvate kinase substrates, PEP and ADP, were present in the assay at 0.1 mM and 4 mM respectively. In this kinetic assay initial rates were determined by following the fluorescence of NADH depletion.
NCGC Assay Protocol Summary:
Three uL of substrate mix (final concentration, 50 mM Tris-Cl pH 8.0, 200 mM KCl, 15 mM MgCl2, 0.1 mM PEP, 4.0 mM ADP, and 0.2 mM NADH) was dispensed into black-solid 1536 well plates. 23 nL of compounds were delivered by a pin tool and 1 uL of enzyme mix (final concentrations, 10 nM hPK-L and 1 uM of LDH) was added. Plates were immediately placed in ViewLux (Perkin Elmer) and NADH fluorescence was determined at 30 second exposure intervals for between 3 and 6 minutes. Data were normalized to the uninhibited and EC100 activation using known activators such as fructose-bis-phosphate.

outcome, inactive:
CN(C)c1cccc(S(=O)(=O)N2CCCN(S(=O)(=O)c3ccc4c(c3)OCCO4)CC2)c1
O=C1c2ccccc2C(=O)N1c1ccccc1O
Cc1cc(N2C(=O)c3ccccc3C2=O)n[nH]1
Cc1ccc(NS(=O)(=O)c2cc3c(cc2-c2cn[nH]c2)NC(=O)CO3)cc1C
Cc1nc(-c2ccc(S(=O)(=O)Nc3ccc(C)c(C)c3)s2)cs1
O=C1CCc2cc(S(=O)(=O)Nc3ccccc3-c3ccccc3)ccc2N1
COc1ccccc1OC1=NS(=O)(=O)c2ccccc21
Cc1ccc(NS(=O)(=O)c2cc3c(cc2Cl)NC(=O)C3)cc1C
Cc1ccc(OC2=NS(=O)(=O)c3ccccc32)cc1
Cc1ccc(NS(=O)(=O)c2ccc3c(c2)n(C)c(=O)n3C)cc1C
Cc1ccccc1Nc1c(-c2ccc(Cl)s2)nc2ccccn12
N#Cc1cccc(NS(=O)(=O)c2ccc3c(c2)CCC(=O)N3)c1
COc1cc(F)c(S(=O)(=O)N2CCCN(S(=O)(=O)c3cccc(N)c3)CC2)c(F)c1
Cc1ccn2c(NC3CCCCC3)c(-c3ccc(C)o3)nc2c1
Cc1ccc(NS(=O)(=O)c2ccc3c(c2)C(Cl)(Cl)C(=O)N3)cc1C
Cc1ccc(NS(=O)(=O)c2cc3c(cc2C)OCC(=O)N3)cc1C
COc1ccc(NS(=O)(=O)c2ccc3c(c2)CCC(=O)N3)cc1
Cc1ccc(NS(=O)(=O)c2ccc3c(c2)CCC(=O)N3)cc1F
Cc1ccc(NS(=O)(=O)c2ccc3c(c2)CC(=O)N3C)cc1C
Cc1ccc(NS(=O)(=O)c2cc3c(cc2C)NC(=O)CO3)cc1C
COc1cccc(Cn2ncc3c4sc(SC)cc4n(C)c3c2=O)c1
CNc1cccc(S(=O)(=O)N2CCCN(S(=O)(=O)c3ccc4c(c3)OCCO4)CC2)c1
COc1ccc(N2C(=O)c3ccccc3C2=O)cc1
O=C1c2ccccc2C(=O)N1c1ccccn1
Cc1ccc(NS(=O)(=O)c2ccc3c(ccn3C)c2)cc1C
Cc1ccc(NS(=O)(=O)c2cc3c(cc2Cl)CCC(=O)N3)cc1Cl
Cc1ccc(NS(=O)(=O)c2cccc(C(=O)O)c2)cc1C
Cc1cccc(NS(=O)(=O)c2ccc3c(c2)CCC(=O)N3)c1
O=C1CCc2cc(S(=O)(=O)Nc3cccc4ccccc34)ccc2N1
CNc1cc2c(cc1S(=O)(=O)Nc1ccc(C)c(C)c1)CCC(=O)N2
O=C1CCc2cc(S(=O)(=O)Nc3cccc(C(F)(F)F)c3)ccc2N1
Cc1ccc(Cl)cc1NS(=O)(=O)c1cc2c(cc1F)NC(=O)CC2
COc1ccccc1NS(=O)(=O)c1ccc2c(c1)CCC(=O)N2
Cc1ccc(NS(=O)(=O)c2ccc(F)cc2)cc1C
Cc1ccc(NS(=O)(=O)c2ccc3c(c2)CCC(C)(C)O3)cc1C
Cc1ccc(NS(=O)(=O)c2cc3c(cc2N(C)C)CCC(=O)N3)cc1C
CN(C)c1cccc(S(=O)(=O)N2CCN(S(=O)(=O)c3ccc4c(c3)OCCO4)CC2)c1
Cc1cc(N2C(=O)c3ccccc3C2=O)no1
O=C1CCc2cc(S(=O)(=O)Nc3ccc4ccccc4c3)ccc2N1
Cc1ccc(NS(=O)(=O)c2ccc3c(c2)N(C)C(=O)CO3)cc1C
